High-throughput results deposited in PubChem by several laboratories.
BioA inh – blocks M. tuberculosis BioA enzyme activity; inhibition, % at 9.99 µM; AID 602481; 360,000 tested, 0.096% active; purified M. tuberculosis BioA enzyme, plate reader; in the data active = inhibition above about 40%; inconclusive = no clear call, values can overlap the other calls
Mtb hypoxia rep – reduces hypoxia-regulated biosensor signal in M. tuberculosis; 300,000 tested, 0.1% active; AID 1159583; M. tuberculosis hypoxia-regulated fluorescent reporter, fluorescence; fluorescence inhibition, % (no concentration beside the values); in the data active = fluorescence inhibition mostly above about 23%, no sharp cut-off; inactive = mostly below about 17%
FBA Mtb inh – Mtb fructose-bisphosphate aldolase inhibition. purified M. tuberculosis FBA, fluorescence read-out. 360,000 tested, 2.3% active. P9WQA3. inhibition, % at 1 µM; in the data active = inhibition above about 27%;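 also: 0% = vehicle and 100% = reference inhibitor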
Target sequence (P9WQA3 whole entry, looked up): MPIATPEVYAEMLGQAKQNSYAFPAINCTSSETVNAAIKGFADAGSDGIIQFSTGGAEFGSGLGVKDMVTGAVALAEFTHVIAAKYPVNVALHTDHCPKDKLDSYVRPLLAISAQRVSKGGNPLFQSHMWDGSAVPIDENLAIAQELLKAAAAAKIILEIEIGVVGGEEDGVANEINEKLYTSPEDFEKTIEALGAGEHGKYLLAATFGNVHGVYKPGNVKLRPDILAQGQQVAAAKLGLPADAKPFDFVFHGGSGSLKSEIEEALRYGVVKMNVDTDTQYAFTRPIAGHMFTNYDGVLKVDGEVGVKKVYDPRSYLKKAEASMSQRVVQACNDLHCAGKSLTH
FadD28 binding – M. tuberculosis FadD28 bisubstrate binding inhibition; FadD28 bisubstrate probe binding, fluorescence polarization; inhibition, % at 12.5 µM; 360,000 tested, 0.22% active; in the data active = inhibition above about 8.5%, passing the limit was not always enough; inconclusive = no clear call, values can overlap the other calls
GDH-TPI inh – counter-screen for M. tuberculosis FBA inhibitors: GDH-TPI coupled enzymes | inhibition, % at 4.8 µM | 360,000 tested, 1.2% active | GDH-TPI coupled enzyme counterscreen, NADH absorbance | AID 588335; in the data active = inhibition above about 30%;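 also: 0% = DMSO wells and 100% = wells lacking the enzyme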
Active calls of the source: *; ? = inconclusive; . = no result given; + = active, no number. The list is not random: actives were taken first. Their share in the collection is about 2.9%.

SMILES	BioA inh	Mtb hypoxia rep	FBA Mtb inh	FadD28 binding	GDH-TPI inh
O=C(COC(=O)COc1ccccc1)Nc1cccc([N+](=O)[O-])c1	.	10	0	3	3
COc1ccc2nc(-c3cccc(N)c3)[nH]c2c1	0	.	177*	-3	17
CCCCCCCCCCCCN1C(CC(=O)O)c2cc(F)ccc2S1(=O)=O (stereo not given)	.	4	.	.	.
COc1ccc(-c2nnc(-c3ccc(N)cc3)o2)cc1	-2	10	16	-1	22
O=C(CSC1=NNC(c2ccccn2)S1)Nc1ccc(C(F)(F)F)cc1 (stereo not given)	-1	-18	-2	0	32*
Cc1ccc(CNC(=O)CC(C)S(=O)(=O)c2ccc3c(c2)NC(=O)CO3)cc1 (stereo not given)	-3	12	-1	-4	-8
CNC[C@H]1OCCCC[C@@H](C)Oc2ccc(NC(=O)Nc3ccc4c(c3)OCO4)cc2C(=O)N([C@H](C)CO)C[C@H]1C	-3	.	.	.	.
O=c1c2c([nH]c3ccccc13)CCCCC2	.	-5	-1	0	6
Nc1ccc2nc(-c3ccc(N)c(Cl)c3)[nH]c2c1	.	18	119*	3	32*
CCOC(=O)COc1ccccc1/C=N\NC(=O)c1cc2c(ccc3ccccc32)o1	-3	.	8	-6	31*
Cc1nn(-c2ccccc2)c(Cl)c1/C=N/Nc1ccc(S(=O)(=O)Nc2ccccc2C(=O)O)cc1[N+](=O)[O-]	-2	.	-6	12*	47*
O=C(N/N=C/c1cc([N+](=O)[O-])ccc1O)c1ccc2c(c1)OCCO2	-6	.	1	1	32*
Nc1ccc(C(=O)N/N=C/c2cn(Cc3ccccc3)c3ccccc23)cc1	-7	.	1	0	37*
Cc1cccn2c(=O)c3cc(C#N)c(=O)n(-c4c(C)n(C)n(-c5ccccc5)c4=O)c3nc12	3	1	1	0	7
COc1cccc(NC(=O)N2C[C@H](O)COC[C@@H]3O[C@H](CC(=O)N(C)C)CC[C@H]32)c1	2	.	.	.	.
Cc1cccc(C2=NN(c3ccccc3)[C@H](CO)[C@H]2c2ccccc2)c1	-1	5	59*	1	-9
O=C(N/N=C\c1ccc(Cl)s1)c1cccs1	-1	.	-2	-1	33*
COCCn1c(=NC(=O)c2sc3ccccc3c2Cl)sc2cc(S(N)(=O)=O)ccc21	1	.	4	-1	29
COc1ccc(CCNC(=O)c2ccc3nc4cc(Cl)ccc4c(=O)n3c2)cc1OC	-8	-17	11	1	5
COC(=O)C[C@@H]1CC[C@@H]2[C@H](COc3ccc(NC(=O)c4cc(C)on4)cc3C(=O)N2C)O1	0	.	.	.	.
COc1ccc(S(=O)(=O)N(C)C[C@H]2OCCCC[C@@H](C)Oc3ccc(NC(=O)Nc4cccc5ccccc45)cc3C(=O)N([C@H](C)CO)C[C@H]2C)cc1	-1	.	.	.	.
CCN1C[C@]2(COC)CCC(OC)[C@@]34C5CC6C(OC)C[C@@]7(OCO[C@]7(C(O)C23)C14)C5C6OC (stereo not given in full)	.	2	.	.	.
CN(C)c1ccc(C(=O)c2ccc(N(C)C)c3ccccc23)cc1	2	-1	-1	-1	34*
CN1C(=O)c2cc(NC(=O)c3cccc(C(F)(F)F)c3)ccc2OC[C@@H]2O[C@@H](CC(=O)O)CC[C@@H]21	-2	.	.	.	.
C[C@@H]1CN([C@H](C)CO)C(=O)c2cc(-c3ccccc3F)cnc2O[C@H]1CN(C)C(=O)C1CC1	1	.	.	.	.
SMILES	BioA inh	Mtb hypoxia rep	FBA Mtb inh	FadD28 binding	GDH-TPI inh
Cc1nc(Cl)cc(N/N=C/c2ccc(O)cc2)n1	-2	.	-1	1	35*
CCc1c(C)c2cc(Cl)c(O)c(CN(C)C)c2oc1=O	.	10	.	1	32*
COc1ccc2c3c(c(=O)oc2c1OCC(N)=O)CCCC3	4	11	75*	-4	-5
O=C1c2cccc3cccc(c23)C(=O)N1N=Cc1ccc(O)cc1O	.	4	.	.	.
CC(=O)Oc1ccc(C2=NN(c3ccccc3)C(c3ccccc3)C2)cc1 (stereo not given)	2	17	129*	-3	-3
CC(C)NC(=O)N(C)C[C@@H]1Oc2c(cccc2N(C)C)C(=O)N([C@H](C)CO)C[C@H]1C	-1	.	.	.	.
CC(=O)N1CCN(C(c2ccccc2)c2ccccc2)CC1	-1	.	3	0	.
Nc1nc2c(C(=O)N3CCOCC3)nnn2c2ccccc12	.	13	117*	-2	11
CCCn1c(=O)c2c(C(F)(F)F)cc(-c3ccco3)nc2n(CCC)c1=O	-2	2	10	-1	5
O=C(N/N=C/c1ccc(N2CCOCC2)cc1)c1ccc(O)cc1	-1	.	4	-3	66*
Cc1ccc(S(=O)(=O)c2c(N)n(CCCO)c3nc4ccccc4nc23)cc1	.	0	143*	-3	21
O=C(O)c1ccccc1-c1ccc(C=c2sc3nc4cc(Br)cnc4n3c2=O)o1	-2	1	-3	13*	21
Cc1c(CC(=O)NCC(=O)NCC(=O)O)c(=O)oc2cc3c(cc12)CCC(C)(C)O3	-1	-5	194*	-1	22
Cn1c(CCc2ccc(N)cc2)nc2ccccc21	.	14	0	-3	-2
COc1ccc(-c2cc(C(=O)NCCCN3CCCC3=O)c3ccccc3n2)cc1	-1	-5	69*	0	16
NS(=O)(=O)c1ccc(N2N=C(c3ccccc3)CC2c2cccc(F)c2)cc1 (stereo not given)	0	-2	+	-3	15
COc1cccc(-c2cc(C(=O)NC3CC3)c3ccccc3n2)c1	1	0	-1	.	10
CCS(=O)(=O)Nc1ccc(C(=O)CC2(O)C(=O)Nc3ccccc32)cc1 (stereo not given)	-2	5	-2	-2	39*
CC(=NNC(=O)c1ccc(-c2ccccc2)cc1)C1C(=O)c2ccccc2C1=O	.	-1	.	.	.
CCn1c(C)nc2cc(C(=O)N/N=C/c3ccc(OC)c(O)c3)ccc21	.	.	-1	-5	39*
CCOC(=O)c1cc2ccc(OC(=O)c3ccco3)cc2oc1=O	0	17	+	-6	9
CC(C)Cn1nc(NC(=O)C2CCCO2)c2cc3ccccc3nc21 (stereo not given)	0	.	10	-5	-2
Cc1cccn2c(=O)c3cc(C#N)c(=N)n(Cc4ccncc4)c3nc12	.	-9	.	.	.
COc1ccc(CCNC(=O)c2c(N)n(CCN3CCOCC3)c3nc4ccccc4nc23)cc1OC	3	3	12	1	3
COCCCNC(=O)c1c(N)n(/N=C/c2ccccn2)c2nc3ccccc3nc12	-2	.	-3	-2	8
O=C(NN=C/C(Br)=C/c1ccccc1)c1ccncc1	.	20	.	.	.
Cc1nc(Cl)cc(N/N=C/c2ccc(O)cc2O)n1	-1	.	1	0	59*
COc1cc(C=O)ccc1O	-1	.	-1	-1	58*
COCC(=O)Nc1ccc2c(c1)C(=O)N(C)C[C@@H](OC)[C@@H](C)CN(C(=O)c1ccccc1)[C@H](C)CO2	-2	.	.	.	.
C(=N\Nc1nc2ccccc2s1)/c1ccco1	-1	.	-1	0	42*
